PMC5540273 (PLoS ONE, 2017)

Experiments:
Settings in all cases: concentration: 1 μM, replicates: in singlicate; n = 1
MARK4 = tested on: MARK4
MAST1 = tested on: MAST1
MEK1 = tested on: T1, MEK1
T1 construct: gene MAP2K1

MEK2 = tested on: T2, MEK2
T2 construct: gene MAP2K2

MEK3 = tested on: T3, MEK3
T3 construct: gene MAP2K3

MEK4 = tested on: T4, MEK4
T4 construct: gene MAP2K4

MEK5 = tested on: T5, MEK5
T5 construct: gene MAP2K5

MEK6 = tested on: T6, MEK6
T6 construct: gene MAP2K6

MELK = tested on: MELK
MERTK = tested on: MERTK
MET = tested on: MET
MINK = tested on: T7, MINK
T7 construct: gene MINK1

MKK7 = tested on: MKK7
MKNK1 = tested on: MKNK1
MKNK2 = tested on: MKNK2
MLCK = tested on: T8, MLCK
T8 construct: gene MYLK3

MLK1 = tested on: T9, MLK1
T9 construct: gene MAP3K9

MLK2 = tested on: MLK2
MLK3 = tested on: MLK3
MRCKA = tested on: MRCKA
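Further: KINOMEscan kinase panel screen.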

| Compound | %Inh (MARK4) [%] | %Inh (MAST1) [%] | %Inh (MEK1) [%] | %Inh (MEK2) [%] | %Inh (MEK3) [%] | %Inh (MEK4) [%] | %Inh (MEK5) [%] | %Inh (MEK6) [%] | %Inh (MELK) [%] | %Inh (MERTK) [%] | %Inh (MET) [%] | %Inh (MINK) [%] | %Inh (MKK7) [%] | %Inh (MKNK1) [%] | %Inh (MKNK2) [%] | %Inh (MLCK) [%] | %Inh (MLK1) [%] | %Inh (MLK2) [%] | %Inh (MLK3) [%] | %Inh (MRCKA) [%] |
| --- | --- | --- | --- | --- | --- | --- | --- | --- | --- | --- | --- | --- | --- | --- | --- | --- | --- | --- | --- | --- |
| CCS(=O)(=O)c1ccc(OC)c(Nc2ncc(-c3ccc(F)cc3)o2)c1.Cl [GW591947] | 0 | 0 | 0 | 0 | 0 | 6 | 18 | 0 | 0 | 28 | 0 | 0 | 0 | 0 | 0 | 0 | 0 | 0 | 6 | 10 |
| COc1cccc(C2=C(Nc3cccc(C(=O)O)c3)C(=O)NC2=O)c1 [SB-390770] | 23 | 35 | 0 | 10 | 0 | 16 | 4 | 0 | 21 | 3 | 0 | 7 | 15 | 2 | 0 | 0 | 0 | 47 | 45 | 17 |
| O=C(Nc1ccc2c(c1)OCO2)NC1CCN(c2ccnc(NCc3ccc(F)cc3)n2)CC1 [GSK1379859] | 20 | 0 | 0 | 0 | 6 | 0 | 8 | 0 | 100 | 26 | 0 | 0 | 0 | 0 | 0 | 0 | 0 | 0 | 0 | 0 |
| COc1cccc(C2=C(N(C)c3ccccc3)C(=O)NC2=O)c1 [SB-334865] | 1 | 0 | 0 | 0 | 0 | 4 | 6 | 0 | 0 | 18 | 0 | 11 | 0 | 3 | 0 | 0 | 0 | 0 | 12 | 0 |
| CCC(=O)c1c(-c2ccccc2)c2cc(Cl)ccc2c(=O)n1Cc1ccc(C(=O)O)cc1 | 0 | 11 | 0 | 3 | 0 | 0 | 0 | 0 | 0 | 0 | 0 | 0 | 0 | 0 | 0 | 0 | 0 | 0 | 0 | 0 |
| COc1cc2ncn(-c3cc(OCCCc4ccccc4)c(C(N)=O)s3)c2cc1OC [GSK205189] | 0 | 0 | 0 | 0 | 0 | 0 | 96.8 | 0 | 0 | 0 | 5 | 3 | 0 | 3 | 0 | 0 | 3 | 19 | 8 | 0 |
| Cc1ccc(Oc2ccc(Nc3ncnc4cc[nH]c34)cc2C)cn1 | 19 | 49 | 37 | 25 | 0 | 0 | 99.7 | 9 | 0 | 0 | 4 | 10 | 0 | 34 | 41 | 0 | 5 | 19 | 1 | 0 |
| COc1cc(Nc2nccc(N3CCC(NC(=O)C(C)c4ccc(Cl)cc4)C3)n2)cc(OC)c1OC (stereo not drawn) [GSK1379757] | 11 | 0 | 0 | 0 | 0 | 5 | 59 | 0 | 6 | 0 | 0 | 0 | 15 | 0 | 16 | 0 | 22 | 0 | 28 | 15 |
| Nc1ncnc2c1ncn2-c1cccc(F)c1 [SKF-97560] | 0 | 19 | 34 | 31 | 43 | 22 | 31 | 0 | 22 | 24 | 18 | 9 | 29 | 0 | 32 | 18 | 5 | 30 | 10 | 0 |
| COC(=O)c1c(-c2ccccc2)c2cc(Br)ccc2c(=O)n1Cc1ccc(NC(=O)CCC(=O)O)cc1 | 4 | 29 | 0 | 3 | 11 | 10 | 10 | 21 | 7 | 3 | 18 | 0 | 0 | 0 | 0 | 0 | 0 | 0 | 0 | 0 |
| COC(=O)c1c(-c2ccccc2)c2cc(Br)ccc2c(=O)n1Cc1ccc(S(C)(=O)=O)cc1 | 1 | 21 | 13 | 7 | 2 | 17 | 29 | 17 | 12 | 4 | 2 | 10 | 19 | 8 | 0 | 3 | 1 | 0 | 0 | 0 |
| CCS(=O)c1ccc(-c2coc3ccc(-c4nnc(C)o4)cc23)cc1 (stereo not drawn) | 0 | 53 | 0 | 8 | 6 | 23 | 22 | 0 | 0 | 0 | 0 | 15 | 23 | 17 | 1 | 0 | 0 | 7 | 15 | 0 |
| COc1ccc(-c2cc3c(C)nc(N)nc3n([C@H]3CC[C@H](OCCO)CC3)c2=O)cn1 | 0 | 0 | 0 | 0 | 5 | 0 | 0 | 16 | 19 | 0 | 0 | 1 | 0 | 0 | 0 | 17 | 0 | 0 | 3 | 0 |
| COc1cc2ncn(-c3cc(OCc4ccc(S(C)(=O)=O)cc4)c(C(N)=O)s3)c2cc1OC [GW869979] | 0 | 5 | 30 | 25 | 28 | 6 | 81 | 0 | 8 | 0 | 9 | 38 | 6 | 0 | 12 | 0 | 4 | 0 | 0 | 0 |
| Cc1cccc(-c2cc(-c3c[nH]nc3-c3ccccn3)ccn2)c1 [GW679395] | 0 | 0 | 0 | 0 | 0 | 36 | 27 | 0 | 0 | 12 | 0 | 38 | 3 | 0 | 2 | 0 | 0 | 0 | 0 | 9 |
| Nc1nc(N)c2nc(-c3ccccc3)[nH]c2n1 [SKF-12778] | 11 | 0 | 0 | 13 | 0 | 1 | 18 | 0 | 9 | 47 | 0 | 0 | 29 | 0 | 1 | 0 | 40 | 66 | 40 | 15 |
| COc1cc(Nc2nccc(N3CCC(NC(=O)C4COc5ccccc5O4)C3)n2)cc(OC)c1OC (stereo not drawn) [GSK1379761] | 0 | 0 | 25 | 0 | 0 | 0 | 97.2 | 0 | 11 | 36 | 19 | 0 | 0 | 0 | 31 | 12 | 63 | 4 | 44 | 0 |
| OCCCNc1nccc(-c2c(-c3cccc(C(F)(F)F)c3)nn3cc(C(F)(F)F)ccc23)n1 [GW630813] | 0 | 0 | 0 | 0 | 0 | 0 | 7 | 0 | 0 | 12 | 0 | 0 | 15 | 0 | 0 | 0 | 0 | 0 | 0 | 0 |
| Cn1c(=O)c(F)c(Nc2ccc(I)cc2F)c2c(=O)n(OC[C@H](O)CO)cnc21 | 33 | 37 | 99.6 | 99.1 | 0 | 0 | 0 | 0 | 13 | 5 | 12 | 0 | 0 | 4 | 0 | 0 | 19 | 25 | 9 | 20 |
| Nc1nccc2scc(-c3ccc4c(c3)CCN4C(=O)Cc3ccccc3)c12 [GSK2576924] | 0 | 0 | 2 | 7 | 0 | 5 | 93.2 | 6 | 16 | 22 | 0 | 7 | 9 | 3 | 2 | 3 | 0 | 0 | 5 | 11 |
| O=C1NC(=O)C(c2ccccc2)=C1Nc1cccc(O)c1 [SB-390534] | 0 | 33 | 16 | 14 | 10 | 12 | 29 | 0 | 4 | 9 | 0 | 22 | 0 | 0 | 21 | 0 | 0 | 0 | 6 | 0 |
